# HCV inhibitor: inhibitors of hepatitis C virus infection; AID 651820; Huh7.5.1 HCVcc-Cre infection, luciferase reporter, 44 h; Potency, µM (doses to about 41.8 µM), hits mostly inhibitors; actives 3.4% (n = 340,000); active = well fitted inhibition curve with a large enough effect; inconclusive = small, poorly fitted or top-dose-only effect, or another doubt; inactive = no such curve, though single readings can be large or run the other way
#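 Cells (1,000/well) were plated 4 h before compound, then infected with HCVcc-Cre virus (~0.5 moi). After 44 h further culture, infection was read as luciferase luminescence following a 15 min substrate incubation at room temperature.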
# FMDV inh: foot and mouth disease virus antiviral activity | FMDV antiviral cell-based qHTS | Potency, µM (series often up to 57.9 µM), most hits filed as inhibitors | actives 1.2% (n = 410,000); calls by dose curve; tested in HEK293T cells; note: read-out not given here; nearly all actives have a fitted effect of over 45% in size
# VACV Venus inh: inhibitors of vaccinia virus (Venus reporter); Vaccinia virus Venus reporter expression, fluorescence; actives 0.46% (n = 330,000); Potency, µM (highest dose often 36.5 µM), most hits filed as inhibitors; AID 720580; calls by dose curve; tested in A549 cells; note: nearly all actives have a fitted effect of over 30% in size
# VACV mCherry inh: inhibitors of vaccinia virus infection (mCherry reporter signal). Vaccinia virus mCherry reporter infection, fluorescence. Potency, µM (doses to about 36.5 µM), actives largely listed as inhibitors. actives 0.63% (n = 310,000); calls by dose curve; tested in A549 cells; note: nearly all actives have a fitted effect of over 35% in size
# HCMV antiviral: human cytomegalovirus inhibition. AID 1259415. activity change, negative = inhibition, % at 57.5 µM. HFF cells, HCMV-luciferase reporter, 72 h; hits give low values. actives 4.5% (n = 410,000); in the data active = activity change below about -60%; inconclusive = no clear call, values can overlap the other calls; inactive = above about -39%
#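 Human foreskin fibroblasts infected with luciferase-reporter HCMV at MOI 1 PFU/cell, compounds at two doses. Luciferase measured 72 h post infection; normalized to buffer-only basal and Salinomycin (10uM) controls.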
# A number is an active result; 0 = inactive; ? = inconclusive; - = not tested or not shown; [ ] = dose if it differs, or a comment. Rows were chosen to be rich in hits. Some 7.3% of all compounds tested hit in one or more screens of this group.
SMILES,HCV inhibitor,FMDV inh,VACV Venus inh,VACV mCherry inh,HCMV antiviral
Cc1ccc(C(=O)C(C)OC(=O)Cn2cnc3c2c(=O)n(C)c(=O)n3C)cc1 (centres undefined),0,0,0,0,0
CCC(c1nnnn1-c1ccc2c(c1)OCCO2)N1CCc2ccccc2C1 (centres undefined),-,0,0,0,0
COc1ccccc1S(=O)(=O)Cc1ccc(C(=O)N2CCN(c3ccc(C)cc3)C(C)C2)o1 (centres undefined),?,32µM,?,0,0
O=C(N/N=C/c1c(O)ccc2ccccc12)c1cccc(C(F)(F)F)c1,?,?,?,3.5µM,-105
Cc1ccc(C(=O)c2ccccc2C(=O)OCC(=O)Nc2cccc([N+](=O)[O-])c2)cc1,0,0,?,0,0
Cc1ccccc1/C=N/NC(=O)Cc1ccc(Cl)cc1,0,0,0,0,0
Cc1ccc(S(=O)(=O)N2CCCCC2)cc1C(=O)OCC(=O)N1c2ccccc2NC(=O)C1(C)C,11µM,0,0,0,0
Cc1[nH]c2ccc(Br)cc2c(=S)c1C/C=C/Cl,0,0,-,-,0
COc1ccc(NC(=O)CSC2=Nc3ccccc3C3=NC(CCC(=O)NCCc4ccccc4)C(=O)N23)cc1 (centres undefined),-,0,0,?,0
CN1CCN(c2cc(N3CCc4ccccc4C3)c(F)cc2[N+](=O)[O-])CC1,?,0,?,10µM,0
CC(C)C(=O)Nc1cccc(NC(=S)NC(=O)c2ccccc2Cl)c1,?,0,-,-,0
O=C(NCCc1ccc(Cl)cc1)c1cnc2sc(N3CCCC3)nn2c1=O,-,?,0,0,0
O=C(/C=C/c1ccc([N+](=O)[O-])cc1)c1ccccc(=O)c1O,7.9µM,13µM,0,?,-95
O=C1/C(=C/N(C(=O)c2ccco2)c2ccc(Cl)cc2)Sc2ccccc21,0,?,0,0,-
Nc1nc(N)c2[nH]cnc2n1,6.31µM,0,0,0,-
COc1ccccc1-c1nnc(NC(=O)CCS(=O)(=O)c2ccc(F)cc2)o1,-,0,4.47µM,?,0
COc1cc(/C=N/NS(=O)(=O)c2ccc3ccccc3c2)ccc1OCc1ccc(C(=O)O)cc1,0,0,0,0,0
CC(=O)OC1CC(OC(C)=O)[C@]2(C)C(CC(OC(C)=O)[C@]3(C)C2CC[C@@]2(C)C(c4ccoc4)C[C@H]4O[C@]432)C1(C)C (some centres undefined),-,0,0,0,-
Cc1cccc(C#Cc2ccccc2)n1,1.12µM,0,0,0,-64.8
Cc1ccc(O)c(C(=O)CC(=O)c2ccc(C(C)(C)C)cc2)c1,?,0,-,-,0
Oc1ccc(C(=S)N2CCCCC2)cc1Cl,0,0,-,-,-75.2
C/C(CC(=O)N1CCN(C=O)CC1)=N\NC(=O)c1cc2ccccc2cc1O,0,0,0,0,-64
CN1CCN(C2=C(NS(=O)(=O)c3cccs3)C(=O)c3ccccc3C2=O)CC1,11µM,0,10µM,18µM,0
Cc1ccc(C(=O)NN2C(=O)/C(=C/c3cn(C)c4ccccc34)SC2=S)cc1,0,0,0,0,-69
Cc1sc2ncnc(N3CCC(C(=O)Nc4ccc(C#N)cc4)CC3)c2c1C,0,?,0,0,0
SMILES,HCV inhibitor,FMDV inh,VACV Venus inh,VACV mCherry inh,HCMV antiviral
O=C(CCS(=O)(=O)c1ccc(F)cc1)Nc1nnc(-c2ccc(F)cc2)o1,0,0,?,10µM,0
C[C@@H](N)C(=O)NC[C@H]1O[C@@H](n2cnc3c(N)ncnc32)[C@H](O)[C@@H]1O,0,0,0,0,0
Cc1nc2c(sc(=S)n2Cc2ccco2)c(=O)n1CC(=O)Nc1ccccc1F,?,0,0[7.34 µM],0[7.34 µM],0
CN(CC(=O)Nc1ccc([N+](=O)[O-])cc1Br)Cc1c(F)cccc1Cl,14.1µM,0,0[7.34 µM],0[7.34 µM],0
Cc1ccccc1-c1cccc([C@@H]2C[C@H]3[C@H](CON3C)CN2Cc2cc(Cl)cc(Cl)c2)c1,0[8.37 µM],0,0,0,0
O=C(Nc1ccc(Br)cn1)c1cnn2c1NC(=C1CC1)C=C2C(F)F,-,-,0,0,-
COc1ccc(S(=O)(=O)Nc2ccc3oc4c(c3c2)C(=O)CC(C)(C)C4)cc1,-,0,0,0,0
N#C/C(=N\Nc1cccc(C(F)(F)F)c1)C(=O)c1ccsc1,?,0,-,-,-97
OCC[C@@H]1C[C@H](O)[C@@H](O)[C@@]2(OCCc3cc(C(F)(F)F)ccc32)O1,-,-,-,-,0
COc1ccc(CCn2c(C)cc(C(=O)CSc3nnnn3-c3ccccc3)c2C)cc1,0,0,-,-,-70.0
CN1C[C@]2(CCN3CCCC(C)(C)[C@@H]32)c2ccccc21,-,-,-,-,0
CCC(=O)N1CCc2cc(S(=O)(=O)N(C)c3cccc(C)c3)ccc21,-,0,0,0,0
C/C(=C\C(=O)c1ccc(C)cc1)Nc1cccc(O)c1,12.6µM,0,0,0,0
Clc1ccc(-c2csc(=Nc3ccccc3)n2Cc2ccc3c(c2)OCO3)cc1,-,0,0,0,0
O=c1c2ccccc2sn1-c1ccccc1F,-,0,?,0,-109
O=c1oc2ccccc2cc1-c1csc(Nc2nc3ccc(F)cc3s2)n1,0,-,-,-,-
Cc1ccc(C(O)C(=O)c2ccco2)cc1 (centres undefined),0,0,0,0,0
CCSc1nc2c(c(=O)[nH]c(=O)n2C)n1Cc1ccc(Cl)cc1,0,?,0,-,0
CC(C)(C)c1ccc(/C=N/Nc2ccc(C(=O)O)cc2)cc1,0,7.1µM,?,?,-76
Cc1ccc2nc(NC(=O)CCCC(=O)O)sc2c1,0,7.9µM,0,0,?
Cc1c(N=C2NC(=O)/C(=C/c3ccc(O)cc3)S2)c(=O)n(-c2ccccc2)n1C,0,0,0,0,?
COC(=O)C1CCCCN1Cc1nc(N(C)C)c2ccccc2n1 (centres undefined),-,0,0,0,-
O=C(COC(=O)c1c2c(nc3ccccc13)/C(=C/c1cccc([N+](=O)[O-])c1)CCC2)NC1CCS(=O)(=O)C1 (centres undefined),3.5µM,?,?,?,0
Cn1ncc2c(N3CCC(Cc4ccccc4)CC3)ncnc21,?,20µM,0,0,?
Cc1ccccc1Cn1cc(/C=N/n2cnnc2)c2ccccc21,0,0,?,?,0
SMILES,HCV inhibitor,FMDV inh,VACV Venus inh,VACV mCherry inh,HCMV antiviral
O=C(NCc1ccncc1)c1cccc(S(=O)(=O)N2CCc3ccccc32)c1,11µM,?,-,-,?
COC(=O)[C@@]1(C)[C@H]2C(=O)N(C)C(=O)[C@H]2[C@H]2CN=C(SCc3ccc(Cl)cc3)N21,4.5µM,0,0,0,0
O=[N+]([O-])c1ccc(-c2ccc(/C=N/n3cnnc3)o2)c(Br)c1,0,?,-,-,-90.1
Cc1ccc(C(C)C)c(OCc2ccc(C(=O)N/N=C/c3ccc(C(=O)O)cc3)cc2)c1,0,0,-,-,0
Cc1cnnc2ccccc12,-,-,0,0,-
O=C(c1ccc(S(=O)(=O)c2ccc(F)cc2)c([N+](=O)[O-])c1)N1CCCCCC1,?,13µM,?,0,?
C=CCOc1c(Cl)cc(C(=S)N2CCCC2)cc1OCC,?,0,0,?,-76.1
N#Cc1ccc(C23OCCN2CCn2c3c3ccccc3[n+]2[O-])cc1 (centres undefined),?,0,0,4µM,0
O=C(CN1CCC(NC(=O)c2cccc(F)c2)CC1)Nc1ccc(Br)cc1,10µM,?,0,0,0
COc1ccccc1CN1CCCC2(CCN(C(=O)c3ccco3)CC2)C1,-,0,-,-,-
CCC[C@@H](/C=C/C(=O)OC(C)(C)C)NC(=O)C(F)(F)F,-,-,-,-,0

# Bioassay records as filed in PubChem.
